Screens: PubChem, National Center for Advancing Translational Sciences (NCATS)
Most compounds without a hit are left out; they make up all but 3% or so of the library.
p53ts 39C tox: cytotoxicity in p53ts cells at nonpermissive temperature | H1299-p53A138V viability at 39C, ATP luminescence, 24 h | Potency, µM (doses to about 46.1 µM), for inactives: at the highest dose activity change, negative = cell killing, most hits filed as cytotoxic | 130,000 tested, 1.5% active | AID 902; note: % is set by controls: 0 for no effect and ±100 for the full control effect; nearly all actives have a fitted effect of over 55% in size
IkB signaling: suppresses IkB signaling in ABC-DLBCL reporter cells; ABC-DLBCL IkBa-CBG/CBR dual luciferase ratio, 4 h; response scale: scaled: untreated 0%, proteasome inhibitor 100%; Potency, µM (top dose mostly 57.1 µM), without a hit: at the highest dose IkBa stabilization activation; 110,000 tested, 0.04% active; active = well fitted curve in the direction sought with a large enough effect in the signal ratio, not every such curve was filed as active; inconclusive = small, poorly fitted or top-dose-only effect, or a change in a side signal; the % refers to the signal ratio;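 note: the direction sought is a rising ratio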
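Curves were fitted separately to fusion (green), unfused (red) and ratio luminescence, then classed by r2, magnitude and activity. Cells: OCI-Ly3, 4 h compound plus doxycycline at 37C; 10 uM MG-132 defined full response.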
CRE Fsk mod: modulators of forskolin-stimulated CRE signaling in CHO cells; CHO CRE-bla reporter (cAMP response element driving beta-lactamase), forskolin EC10, beta-lactamase ratio; Potency, µM (doses to about 38.2 µM), inactives show at the highest dose activity change, negative = inhibition, most hits filed as activators; 71,000 tested, 2.5% active; active = well fitted activation curve with a large enough effect in the signal ratio, with a control signal flat, not every such curve was filed as active; inconclusive = small, poorly fitted or top-dose-only effect, or effect the other way, or a change in a side signal; the % refers to the signal ratio; note: % of control where 0% means no effect
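AC50 values, positive or negative, reflect shifts in EC10 NKH 477-induced CRE-bla reporter activity in CHO cells. Incubation lasted 3 h at 37 °C before CCF4 substrate (2 h, room temperature) and ratiometric 460/530 nm reading.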
p53ts 32C tox: kills p53ts cells at the permissive temperature; H1299-p53A138V at 32C, ATP luminescence viability, 24 h; Potency, µM (series often up to 46.1 µM), for the others: at the highest dose activity change, negative = cytotoxicity, actives largely listed as cytotoxic; 130,000 tested, 0.93% active;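 note: 0% = DMSO and -100% = full killing by reference compound; nearly all actives have a fitted effect of over 55% in size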
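H1299-p53 A138V cells (temperature-sensitive p53) exposed 24 h to up to 46 uM compound at 32C, where p53 is wild-type in conformation. Viability read as ATP luminescence and normalised to DMSO and 100 uM tamoxifen. AC50 fitted with the Hill equation.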
Imprint erasure: genomic imprint erasure induction; 110,000 tested, 0.02% active; mouse ES Peg3-LacZ reporter, beta-gal luminescence, 40 h; Potency, µM (highest dose often 60.7 µM), for inactives: top-dose activity change, positive = activation, usual class: activators
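Imprint erasure is scored as LacZ activity from the silenced maternal Peg3 allele in feeder-free female ES cells cultured 40 h with LIF. Luminescence is normalized to in-plate negative controls and fitted to the Hill equation.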
* = called active by the depositor; ? = inconclusive; · = no result given; [ ] = another dose, or the depositor's remark. Unless noted, calls come from the whole dose curve; as a rule, active = well fitted curve in the direction sought with a large enough effect; inconclusive = small, poorly fitted or top-dose-only effect, or another doubt; inactive = no such curve, though single readings can be large; an effect the other way counts as inactive or inconclusive. Potency is the fitted concentration of half-maximal effect.

SMILES	p53ts 39C tox	IkB signaling	CRE Fsk mod	p53ts 32C tox	Imprint erasure
O=C(N=c1nc2ccccn2s1)c1ccccc1	?	7%	-11%	2µM*	-67%
CCOC(=O)c1c(CN2CCCCC2)n(C)c2cc(Br)c(OC)cc12	0%	0%	10µM*	-2%	-14%
CCc1nnc(NC(=O)c2ccc(S(=O)(=O)N(CC(C)C)CC(C)C)cc2)o1	13µM*	2%	-8%	-3%	-21%
CCC(=O)Nc1ccccc1-c1nc2ccccc2n(C(C)C(=O)Nc2cccc(Cl)c2C)c1=O (centres undefined)	-18%	0%	·	4%	-17%[10.9 µM]
Cc1nn(-c2ccccc2)c(-n2cccc2)c1C(=O)NCCCN1CCN(c2ccccc2F)CC1	3%	-1%	·	-8%	-19%[10.9 µM]
CCN(CC)CCCNC(=O)c1c2c(nc3ccccc13)C(=O)N(C1CCCCC1)C2	-17%	-1%	·	-2%	7%[10.9 µM]
Cc1cc(Cl)ccc1NC(=O)c1cc2ccccn2n1	5µM*	5%	·	10µM*	-17%[10.9 µM]
CCN(CC)CCNC(=O)Nc1ccc2c(c1)N(Cc1ccccc1)C(=O)c1ccccc1S2	20µM*	0%	·	-6%	10%[10.9 µM]
Cc1ccnc(NC(c2cc(C)ccc2O)c2ccc3cccnc3c2O)c1 (centres undefined)	13µM*	?	·	?	-14%[10.9 µM]
CCCCCNC(=O)c1cc2c(=O)n3ccccc3nc2n1C	-14%	?	·	-2%	-14%[10.9 µM]
Cc1oc2ccc(O)c(CN(C)Cc3ccccc3)c2c1C(=O)Nc1ccccc1	?	?	·	?	-9%[10.9 µM]
CCOC(=O)c1c(C)n(OCc2ccccc2)c2ccc3nonc3c12	-4%	1%	10µM*	7%	-16%
Cc1cc(NC(=O)Cn2c(=O)nc(-c3ccccc3F)c3cc(Cl)ccc32)ccc1Br	-7%	?	·	8%	4%[10.9 µM]
COc1cccc(Cn2c(=O)c(-c3cc(F)cc(F)c3)nc3cnc(N4CCNCC4)nc32)c1	16µM*	0%[11.4 µM]	?	?	-41%
O=C(Nc1ccc2c(c1)OCCO2)c1ccc2nccnc2c1	4µM*	?	4%	?	-81%
CCCCCn1c(CN2CCN(c3cccc(Cl)c3)CC2)nc2c1c(=O)[nH]c(=O)n2C	11%	?	13µM*	-18%	-11%
CCOC(=O)c1c(NC(=O)c2nc(S(C)(=O)=O)ncc2Cl)sc(C(C)=O)c1C	?	?	·	-25%	-7%[10.9 µM]
COc1ccc(C(=O)Nc2nc(C)c(C(=O)N(C)C)s2)cc1OC	-20%	0%	15%	13µM*	-46%
CCOc1ccccc1N1CC(c2nc3ccccc3n2CCOc2ccc(C(C)(C)C)cc2)CC1=O (centres undefined)	13µM*	-2%	·	?	-11%[10.9 µM]
CN(C)c1cc2c(cc1NC(=O)c1ccc(F)cc1)n(C)c(=O)n2C	-17%	-1%	·	-9%	-4%[10.9 µM]
Cc1cc(C)c2c(=O)[nH]c(SCC(=O)Nc3ccccc3)nc2n1	-1%	8%	5µM*	-12%	·
Nc1c(C(=O)Nc2ccc(C(=O)O)cc2)sc2nc3c(cc12)CCCC3	?	?	·	?	-10%[10.9 µM]
COc1ccccc1-c1nnc(SCC(=O)Nc2ccccc2F)o1	-1%	?	·	-19%	-43%[10.9 µM]
Cc1ccc2nc(-c3ccc(S(=O)(=O)N4CCOCC4)cc3)cn2c1	20%	1%	-3%	8%	-4%
Cc1nc2cc(NC(=O)N3c4ccccc4CC3C)ccc2o1 (centres undefined)	10µM*	2%	-11%	10µM*	-40%
SMILES	p53ts 39C tox	IkB signaling	CRE Fsk mod	p53ts 32C tox	Imprint erasure
COc1ccc(Nc2ccc3c(c2)=NC2(CCCCC2)[N+]=3[O-])cc1	6.3µM*	?	-10%	5µM*	-30%
CCNc1ncc2nc(C)c(=O)n(Cc3cccs3)c2n1	-5%	-1%[11.4 µM]	10µM*	18%	-12%
Cc1ccc(S(=O)(=O)c2c(C)nn(C(C)(C)C)c2OC(=O)c2cccs2)cc1	16µM*	3%	-12%	?	-30%
Cc1ccc(NC(=O)CN2C(=O)COc3ccc(S(=O)(=O)N4CCCCCC4)cc32)cc1Cl	2%	?	·	18%	-12%[10.9 µM]
COc1ccc(S(=O)(=O)Nc2cccc(-c3ccc(N4CCCC4)nn3)c2)cc1OC	17%	?	·	-7%	-14%[10.9 µM]
Cc1ccc(C2=Nc3ccccc3NC(c3ccncc3)=N2)cc1	-10%	2%	·	4%	-10%[10.9 µM]
COc1ccc(NC(=O)Cn2c(=O)n(-c3ccccc3)c(=O)c3ccc(C(=O)NCc4ccc5c(c4)OCO5)cc32)cc1	27%	6%	·	?	-4%[10.9 µM]
Cc1ccc(-n2c(=O)c3ccc(C(=O)NCc4ccco4)cc3n(Cc3ccc(Cl)cc3)c2=O)cc1	13µM*	-1%	·	-27%	-11%[10.9 µM]
O=S(=O)(Nc1cccnc1)c1cccc2cccnc12	4%	-1%	0%	5%	-13%
N#CC1=C(N)Nc2nc3ccccc3n2C1c1ccc(F)cc1 (centres undefined)	9%	·	·	·	·
COc1ccccc1-c1nc(C#N)c(NCc2ccc(F)cc2)o1	-6%	-1%	13µM*	8%	-15%
CCc1ccc(NC(=O)Cn2c(=O)n(CC3CCCO3)c(=O)c3cc(OC)c(OC)cc32)cc1 (centres undefined)	?	?	·	6%	5%[10.9 µM]
CCOc1ccc(-c2ccc(CO)o2)cc1N	?	4%	·	16µM*	-23%[10.9 µM]
CC(CCc1ccccc1)NCC(O)c1ccc(O)c(C(N)=O)c1 (centres undefined)	3%	·	·	1%	-13%
CCOC(=O)c1cn(-c2ccccc2)nc1-c1cccnc1	-4%	·	·	2%	·
COc1ccc(CNC(=O)CN2C(=O)CSc3ccc(S(=O)(=O)N(C)C)cc32)cc1	2%	6%	·	5%	8%[10.9 µM]
Cc1ccc(-c2cn3c(n2)sc2cc(C(=O)NC4CCCCC4)ccc23)cc1	14%	?	·	-1%	-17%[10.9 µM]
CC(CNC(=O)c1cc(-c2ccccc2)n[nH]1)c1ccccc1 (centres undefined)	-27%	?	·	0%	6%[10.9 µM]
CCn1c(SCC(N)=O)nc2c(c1=O)C1(CCCC1)Cc1ccccc1-2	11%	?	4µM*	9%	0%
O=C(O)c1cc(-c2cccs2)nc2cc3c(cc12)OCCO3	10µM*	3%	?	?	-13%
Cc1cc(C(=O)CN2C(=O)c3ccccc3C2=O)c(C)n1Cc1cccs1	?	0%	12%	?	-67%
O=c1c2ccccc2oc2cc(O)c([C@@H]3COC[C@@H](CO)[C@@H](O)[C@@H](O)[C@H]3O)c(O)c12	·	0%[11.4 µM]	?	·	·
CCN(CC)CCNC(=O)c1ccc2c(=O)n3nc(Nc4cccc(Cl)c4C)sc3nc2c1	20µM*	-3%	·	?	-4%[10.9 µM]
Cn1c(C(=O)N2CCN(c3ccc(F)cc3)CC2)cc2c(=O)n(C)c3ccccc3c21	-20%	2%	-8%	-5%	-6%
